Hit rate of the full screen: of about 48,000 compounds, about 13,000 (27%) showed an effect of 50% or more. Some of the results follow.
Test system: Wolbachia pipientis
Assay: Anti-Wolbachia Cell-Based Screen
Format: functional
Design: scale not given: in the data most compounds retested in dose-response had high values
Conditions: 5 µM

Compound	Percent Effect [%]
CN1CCC(Oc2ccc(NC(=O)c3cccc(Cl)c3)cc2)CC1	-9.86
Cc1nnc2n1CCN(C(=O)c1cn(-c3ccccc3Cl)nn1)C2	-0.6863
Cc1ccsc1CN1CC[C@H]2O[C@H](C(=O)N3CCCO3)CC[C@H]21	-0.787
Cc1noc(C2CCCCN2C(=O)C2CCN(C(C)C)CC2)n1 (stereo unspecified)	-32.36
CN(C)C(=O)N1CCc2onc(C(=O)Nc3cccnc3)c2C1.O=C(O)C(F)(F)F	-32.01
Cc1ccc(CN2CC3(CCN(C(=O)C4CC4)CC3)CC2C(=O)O)o1 (stereo unspecified)	-15.03
COCCCN(Cc1cnc(-c2cccs2)nc1)C1CCN(C)CC1	117
O=C(NCCN1CCCCCC1=O)c1ccn(-c2ccc(F)cc2)n1	0.8221
Cc1nc(C)c(C(=O)N2CCCC2(C)C(=O)NC2CCCC2)o1 (stereo unspecified)	148.2
Cc1cnc(-c2nc(O)c3c(n2)CN(C(=O)C2CCCO2)CC3)cn1 (stereo unspecified)	141.1
CCOC(C(=O)N1CCn2c(nnc2C(C)C)C1)c1ccccc1 (stereo unspecified)	-0.6295
N#CCCCS(=O)(=O)N1CCC(CSc2ccccc2)C1 (stereo unspecified)	-3.001
COc1ccc(NC(=O)CCC2CCCN(Cc3ncon3)C2)c(C)c1 (stereo unspecified)	0.05921
Cc1nn(C)c(C)c1NC(=O)CN1CCc2c(nc(C3CC3)n2C)C1	-19.95
CCOC(=O)NC(=O)CSC(C)c1ccccc1F (stereo unspecified)	4.048
O=C(NCCc1nnc2n1CCCCC2)N1CCC2(CCOC2)C1 (stereo unspecified)	10.36
CN(C(=O)c1ccncc1F)c1ccccc1S(C)(=O)=O	0.2118
O=c1[nH]nc2c(S(=O)(=O)N3CCCC3)cccn12	132.4
COc1cccc(CN(Cc2ncc[nH]2)Cc2ccco2)c1.O=C(O)CC(O)(CC(=O)O)C(=O)O	114.4
Cn1ncc2cnn(CC(O)COc3cccc4[nH]ccc34)c2c1=O (stereo unspecified)	26.41
Cn1nnc2c1CCN(C(=O)CC1CC1)C2COCCN1CCCC1 (stereo unspecified)	-8.962

Compound	Percent Effect [%]
Cc1nc(CN2CCCN(C(=O)c3c(C)noc3C)CC2)cs1	14.06
CC(=O)N1CCC1c1cc(NC2CCOCC2)nc(C)n1 (stereo unspecified)	79.3
CCc1nnc(CNCC2CCCN2c2cccnn2)o1 (stereo unspecified)	6.974
Cc1ccc(CN2CCC3(C2)C(=O)N(CC(C)C)c2ccccc23)s1 (stereo unspecified)	8.577
COc1ccc(CN(C)c2ncc(S(N)(=O)=O)s2)c(OC)c1	-0.4358
CCCS(=O)(=O)N1CCN(c2cc(-n3ccnc3)nc(C)n2)CC1	-9.543
CCC(=O)NCC(=O)NCc1cc(Br)ccc1OC(F)F	6.284
COc1ncccc1CNC(=O)C1=NN(c2ccccc2)C(=O)CN1	17.13
O=C(CSc1ccc2c(c1)OCCO2)NS(=O)(=O)c1ccccc1	-10.89
Cc1nc(NC2CCOCC2)cc(C2CCN2S(C)(=O)=O)n1 (stereo unspecified)	120.8
COCC(=O)NCc1cc(=O)n2c(n1)CN(Cc1ccccc1)CCC2.O=C(O)C(F)(F)F	93.29
CCn1cnnc1CNC(=O)C1CCCN(Cc2cccc(F)c2)C1 (stereo unspecified)	3.888
CC(C)c1nccn1CCCNC(=O)c1ccc(N(C)C)nc1	-4.813
CCOCC1CN(C(=O)COc2ccccc2C)Cc2ncn(C)c21.O=C(O)C(F)(F)F (stereo unspecified)	-10.67
CCc1ccc(S(=O)(=O)Nc2cc(OC)c(OC)cc2C(=O)O)s1	-0.559
Cn1cnnc1CN1CCC2(CCC(=O)N(Cc3ccccn3)C2)CC1	-8.652
Cc1nc(C)n(CC2CCCN2Cc2cn(-c3ccccc3)nn2)n1 (stereo unspecified)	-1.626
COCC(=O)N1CCCC1c1cccc(C)c1C (stereo unspecified)	4.955
NC(=O)C1CCCCN1C(=O)c1ccc(Br)s1 (stereo unspecified)	11.69
COC1CCCOC12CCN(C(=O)c1ccc3[nH]nnc3c1)CC2 (stereo unspecified)	104.9
O=C(NCC(=O)N1CCCC(c2ccccc2)CC1)c1ccoc1 (stereo unspecified)	114.1

Compound	Percent Effect [%]
CC(C)c1nnc(NCc2cc3n(n2)CCN(C2CCCCC2)C3)s1	8.692
COC(CNC(=O)c1cn(C)nn1)c1ccc(C)s1 (stereo unspecified)	-8.016
O=C(CN1CC(n2cccn2)C1)NCC1(c2ccccc2)CCC1	14.59
COCCC(=O)N(Cc1ccccn1)Cc1ccccc1C	13.85
CCOc1ccc2c(c1)C=C(C(=O)NC(C)Cn1cccn1)CO2 (stereo unspecified)	15.57
CC(C)(C)OC(=O)N1CC(=O)N(Cc2ccco2)CC(O)C1 (stereo unspecified)	112.7
CCc1c(C)nc2cc(C3CCN(Cc4cccc(F)c4)C3)nn2c1O (stereo unspecified)	98.22
COc1ccc(-c2cn3c(n2)CO[C@@H](CNCc2ccccn2)C3)cc1	-5.771
COCC1CN(C(=O)c2cccn2C)Cc2cnn(C)c21 (stereo unspecified)	3.786
COCC(=O)N1CCCn2c(CN3CCCC3=O)nnc2C1	88.29
O=C(c1ccc2c(c1)[nH]c(=O)n2[C@H]1CC[C@H](O)CC1)N1CCOCC1	1.877
CCCN(CC)C(=O)c1ncn2c1CN(C)S(=O)(=O)c1ccccc1-2	93.03
COc1ccccc1CC(=O)NS(=O)(=O)c1ccc(C(N)=O)cc1	6.119
Cc1nc(CN2CCCN(C(=O)c3cccn3C)CC2)cs1	-4.038
COc1cccc(-c2csc(Cn3ccc(=O)[nH]c3=O)n2)c1	-10.2
Cc1ccc(CN2CCNC(=O)C2CC(=O)NCc2n[nH]c(C)n2)cc1 (stereo unspecified)	3.294
CC1c2ncc(Cn3cccn3)n2CCN1Cc1cccnc1.O=C(O)C(F)(F)F.O=C(O)C(F)(F)F (stereo unspecified)	97.64
CCNC(=O)[C@@H]1C[C@H](N)CN1Cc1ccc(Sc2ccc(C)cc2)o1	11.39
CC(C)(C)S(=O)(=O)c1ccc(N2CCN(c3ccccn3)CC2)nn1	14.84

— ChEMBL document CHEMBL3988442, “University of Dundee, Small-Polar-MMV Screening Library” (2021)
